Compound activity from PubChem BioAssay.
Hits are enriched below; roughly 2.4% of the tested compounds scored in any of these assays.
D2 PAM-1: HTS Assay for Positive Allosteric Modulators of the Human D2 Dopamine Receptor: Primary Screen for Potentiators; potentiation, % at 10 µM; 340,000 compounds, 0.34% hits; HEK293 T-REx D2, calcium flux, EC20 dopamine potentiation; D(2) dopamine receptor (Homo sapiens), P14416;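 active = potentiation over 3 SD above the plate norm, cut at about 30% in these data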; also: 0% is about no effect
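Calcium flux readout, no-wash dye, 1 read/s. Inducible HEK293 Trex D2 line, overnight 30 C. Compound alone 180 s (agonist flags), then EC20 dopamine, another 180 s to score potentiation.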
D2 antag: HTS Assay for Allosteric Antagonists of the Human D2 Dopamine Receptor: Primary Screen for Antagonists; HEK293 TREx D2 cells, calcium flux, dopamine EC80; D(2) dopamine receptor (Homo sapiens), P14416; AID 485344, 2010; 340,000 compounds, 2% hits; inhibition, % at 10 µM; in the data active = inhibition above about 30%; inactive = below that, where a call was filed; also: 0% is about no effect
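Inhibition of EC80 dopamine-driven calcium flux, recorded kinetically, defines activity here; cells are a tetracycline-induced HEK293 T-REx line expressing force-coupled D2.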
D2 ag-1: HTS Assay for Allosteric Agonists of the Human D2 Dopamine Receptor: Primary Screen for Agonists. D(2) dopamine receptor (Homo sapiens), P14416. HEK293 T-REx D2 cells, calcium flux agonist mode. activation, % at 2 µM. 340,000 compounds, 0.53% hits. AID 485358, 2010;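 active = activation over 3 SD above normal in the single-dose calcium agonist read, cut at about 30% in these data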; also: 0% is about no effect
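Agonism scored from kinetic calcium signal (1 read/sec, 180 s) following compound pin transfer, after a 10 s baseline. Cells: HEK293 Trex line expressing inducible D2 receptor coupled to calcium, dye-loaded after overnight culture at 30 C.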
D2 ag-2: Beta-Arrestin HTS for Positive Allosteric Modulators of the Human D2 Dopamine Receptor: Agonists | DiscoveRx PathHunter D2 beta-arrestin, luminescence, 90 min; 100% = 57 uM dopamine signal | activation, % (no concentration beside the values) | 360,000 compounds, 0.084% hits; in the data active = activation above about 40%; inconclusive = between about 15% and that limit
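DiscoveRx PathHunter D2 beta-arrestin cells (2,100/well) attached overnight, then compound-stimulated 90 min at 37 C in HBSS/10 mM HEPES/0.1% Tween-20 buffer; beta-galactosidase complementation read by luminescence after 1 h at ambient temperature. Dopamine 57 uM final (EC100) as control.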
D2 PAM-2: Beta-Arrestin HTS for Positive Allosteric Modulators of the Human D2 Dopamine Receptor: Potentiators | D(2) dopamine receptor (Homo sapiens), P14416 | DiscoveRx D2 beta-arrestin cells, luminescence, 90 min; 100% = 57 uM dopamine signal | potentiation, % (no concentration beside the values) | 360,000 compounds, 0.23% hits | AID 624464, 2012; in the data active = potentiation above about 50%; inconclusive = mostly about 30% to 49%
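PathHunter beta-arrestin assay in DiscoveRx D2 cells. Compounds were added with an EC20 of dopamine (50 nM final) for 90 min at 37 deg C. Luminescence was read 1 h after detection reagent, with 57 uM dopamine as the EC100 control.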
D3 arrestin ag: qHTS of D3 Dopamine Receptor Agonist: D3 Dopamine Receptor B-arrestin Agonist Confirmatory Assay | shares compounds with D2 ag-1 | DiscoveRx D3 beta-arrestin cells, luminescence, 90 min | Potency, µM (titrated, usually from 76.9 µM), without a hit: at the highest dose activation, usual class: activators | 2,300 compounds, 4% hits | AID 720506, 2013;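 also: potency is read from the fitted curve at half-maximal effect; 100% = dopamine control response; nearly all actives have a fitted effect of over 70% in size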
Target sequence (P35462 whole entry, looked up): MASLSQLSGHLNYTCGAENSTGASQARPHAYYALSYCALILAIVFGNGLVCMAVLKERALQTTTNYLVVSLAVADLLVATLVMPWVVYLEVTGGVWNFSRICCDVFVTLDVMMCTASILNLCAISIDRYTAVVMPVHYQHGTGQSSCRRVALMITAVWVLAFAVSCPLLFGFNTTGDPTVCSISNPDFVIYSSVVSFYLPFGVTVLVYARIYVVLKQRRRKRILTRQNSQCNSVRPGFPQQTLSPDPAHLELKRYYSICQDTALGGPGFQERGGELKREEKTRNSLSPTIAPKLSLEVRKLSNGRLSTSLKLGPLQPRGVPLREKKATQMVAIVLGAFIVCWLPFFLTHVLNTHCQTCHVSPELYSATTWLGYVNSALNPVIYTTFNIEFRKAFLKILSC
D2 ag-3: qHTS of D3 Dopamine Receptor Agonist: D2 Dopamine Receptor B-arrestin Agonist Counterscreen; shares compounds with D2 ag-1; DiscoveRx PathHunter D2 beta-arrestin, luminescence, 90 min; response scale: percent relative to full dopamine signal; Potency, µM (highest dose often 76.9 µM), inactives show top-dose activation, usual class: activators; 2,300 compounds, 5.9% hits; AID 720507, 2013; also: potency is read from the fitted curve at half-maximal effect; % of control where 0% means no effect; nearly all actives have a fitted effect of over 70% in size
Starred values were filed as active, the others as inactive. Unless noted, calls follow the shape of the dose curve; as a rule, active = well fitted activation curve with a large enough effect; inconclusive = small, poorly fitted or top-dose-only effect; inactive = flat fitted curve, though single readings scatter.

How did CCN(CC)CCCNC(=O)CSc1nc(-c2ccc(OC)cc2)cc(C(F)(F)F)n1 do in these assays?
D2 ag-1: -1

Results for CCOC(=O)c1cc2c(=O)n3ccccc3nc2n(C(C)C)c1=NC(=O)C(C)(C)Oc1ccc(Cl)cc1 ?
D2 PAM-1: 5

How did Cc1nc2nc(C)c(NS(=O)(=O)c3ccc(F)cc3)c(=O)n2[nH]1 do in these assays?
D2 PAM-1: -1

What do the screens show for `COC(=O)C1CCN(CC(=O)Nc2ccc(C(=O)Nc3ccccc3OC)cc2)CC1`?
D2 PAM-1: -26; D2 antag: 28; D2 ag-1: 62*; D2 ag-2: inconclusive; D2 PAM-2: 0; D3 arrestin ag: 21%; D2 ag-3: inconclusive

How did CCC(=O)N1CCc2cc(S(=O)(=O)CCC(=O)NC3CCCCC3)ccc21 do in these assays?
D2 PAM-1: 5; D2 antag: -2; D2 ag-1: 1; D2 ag-2: 0; D2 PAM-2: -5

How did Cc1c(Nc2nc(-c3ccccc3)cs2)c(=O)n(-c2ccccc2)n1C do in these assays?
D2 PAM-1: -3; D2 antag: 12; D2 ag-1: 0; D2 ag-2: -1; D2 PAM-2: -16

How did CC1(C)OC(=O)C=C[C@]2(C)[C@H]3CC[C@@]4(C)[C@H](C(=O)O)OC(=O)[C@H]5O[C@]54[C@]3(C)C(=O)C[C@@H]12 do in these assays?
D2 PAM-1: 16; D2 antag: 11; D2 ag-1: 0; D2 ag-2: -2; D2 PAM-2: -9; D3 arrestin ag: -5%; D2 ag-3: -4%

How did COc1ccccc1N1CCN(c2ccc(-c3nc(-c4ccccc4)no3)cc2[N+](=O)[O-])CC1 do in these assays?
D2 PAM-1: -1; D2 ag-1: -1

How did COc1ccc(-n2nc([N+](=O)[O-])c(=NCc3ccco3)n2O)cc1 do in these assays?
D2 PAM-1: 7; D2 antag: 17; D2 ag-1: 0; D2 ag-2: inconclusive; D2 PAM-2: inconclusive

Results for CCOC(=O)C1CCN(Cc2cccc(OCc3ccccc3)c2)CC1 ?
D2 PAM-1: -21; D2 antag: 86*; D2 ag-1: 74*; D2 ag-2: 48*; D2 PAM-2: 22; D3 arrestin ag: 14%; D2 ag-3: inconclusive

Results for COC(=O)Cn1c2ccc(F)cc2c2nc(C)sc21 ?
D2 PAM-1: -24; D2 antag: -6; D2 ag-1: 38*; D2 ag-2: -4; D2 PAM-2: -7; D3 arrestin ag: 7%; D2 ag-3: -2%

What do the screens show for `CCc1cc(C(=O)Cc2cnn(-c3ccccc3)c2)c(O)cc1O`?
D2 PAM-1: 4; D2 antag: -12; D2 ag-1: 0; D2 ag-2: 0; D2 PAM-2: 2

What do the screens show for `CCOC(=O)C1(CC2CC2)CCN(Cc2cnc(N(C)C)s2)CC1`?
D2 PAM-1: -33; D2 antag: 68*; D2 ag-1: 75*; D2 ag-2: 2; D2 PAM-2: -3; D3 arrestin ag: -5%; D2 ag-3: 9%

Results for O=S(=O)(c1cccs1)N1CCN(CC(O)COC2CCCc3ccccc32)CC1 (stereo unspecified) ?
D2 PAM-1: 3; D2 antag: 8; D2 ag-1: 0; D2 ag-2: 0; D2 PAM-2: 5
